# Many of the other results were omitted from the sample, so hits are more common in it than they were.
# Tg IFNy HTS: inhibitors of Toxoplasma gondii growth with IFN-gamma; Toxoplasma gondii growth in IFN-gamma-treated host cells; stronger effect = lower value; 3.8% of 69,000 active; activity change, negative = inhibition, % (concentration not given with the values); in the data active means activity change below about -70%, passing the limit was not always enough;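 further: host cells are HeLa cells infected with Toxoplasma gondii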
# An asterisk follows results filed as active; i = inactive; ! = not active in a repeat.
SMILES,Tg IFNy HTS
Cc1cccc(COc2cccnc2N)c1,41.7
COC(=O)CN1C(=O)N(CCc2ccccc2)C2(CCN(Cc3cc4ccccc4[nH]3)CC2)C1=O,29.1
CC(C)C(NC(=O)c1cccc(-n2cnnc2)c1)c1cccs1 (centres undefined),114.5
O=C(NCCc1csc(-c2ccc(F)cc2)n1)C(=O)Nc1ccc(F)cc1,114.6
CN(C)C1CCN(C(=O)c2cccs2)C(C(=O)O)C1 (centres undefined),-2.2
Fc1cccc(-c2nc3c(c(NC4CC4)n2)CNCC3)c1,-86.1*
C[C@@H](C1CCCCC1)n1c(C2CC2)n[nH]c1=O,-8.7
Cc1noc(C)c1NC(=O)Nc1ccc2c(c1)C(=O)N([C@H](C)CO)C[C@H](C)[C@@H](CN(C)S(=O)(=O)c1cccs1)OCCCC[C@H](C)O2,185.4
CCC(C(=O)N1CCCC1)n1c2ccccc2c2cnn(C)c(=O)c21 (centres undefined),-63.8
Cc1ccc(CN2CC[C@H]3CO[C@@H](CNC(=O)C4CC4)[C@@H]3C2)cc1,-45.4
O=C(CO)N1CCCc2ccccc2C1c1ccnc(Oc2cccnc2)c1 (centres undefined),-5.8
CSc1ccc(C2c3[nH]c4ccccc4c3CCN2C(=O)c2ccc(N(C)C)cc2)cc1 (centres undefined),-52.5
COc1cccc(-c2nc(C)c(-c3ccc(SCc4ccc(Cl)cc4)nn3)s2)c1,-46.1
CCOC(=O)c1c(NCc2ccccc2Cl)c2cccc(Cl)c2[nH]c1=O,-44.1
CC(C)Nc1nc2c(c(NC3CC3)n1)CCN(Cc1cnn(C)c1)CC2,40.1
Cc1nc(CCNC(=O)C2=NNC(=O)CC2)nc2c1CCCC2,20.9
O=C(N[C@H]1COC[C@@H]1N1CCCCC1)c1cnn2c1CCCC2,-60.5
COc1ccc(S(=O)(=O)Nc2ccc3c(c2)C(=O)N([C@H](C)CO)C[C@H](C)[C@H](CN(C)S(=O)(=O)c2ccc(Cl)cc2)OCCCC[C@@H](C)O3)cc1,-37.6
COc1ccc(-c2nc3c(s2)CN(S(=O)(=O)c2ccc(OC)cc2)CC3)cc1,-3.7
COc1cccc(CNC(=O)Cn2c(=O)cc(-c3nc(C(C)C)no3)c3ccccc32)c1,-0.3
Cc1nnnn1-c1ccc(C(=O)NC(C)c2ccc3c(c2)OCCO3)cc1 (centres undefined),0.5
COC(=O)c1c(NCCN2CCCc3ccccc32)c2cc(F)ccc2[nH]c1=O,17.6
Cc1ccc(-c2ccc([C@@H]3[C@@H]4CN(Cc5ccccc5F)C[C@H]3N4)cc2)cc1,-73.1*
COc1cccc2c1C(=O)c1c(O)c3c(c(O)c1C2=O)C[C@@](O)(C(C)=O)C[C@@H]3O[C@H]1C[C@H](N)[C@H](O)[C@H](C)O1,-71.7*!
O=C(c1ccco1)N1Cc2nccn2CC(COc2cccnc2)C1 (centres undefined),0.4
SMILES,Tg IFNy HTS
CN1CCC2(CCOCC2NC(=O)c2ccccc2)CC1 (centres undefined),-0.6
CN(C)C(=O)c1ccc2c(c1)N(C)C(CC(=O)N(C)CCc1cn[nH]c1)CO2 (centres undefined),-0.1
CCc1ccc(CNC(=O)Cn2ncc3c(N4CCCCCC4)ncnc32)cc1,-91.6*
COc1cccc(-c2nc(Cn3nnc(C(=O)Nc4ccc(C)cc4Cl)c3C)c(C)o2)c1OC,60.3
O=C(c1cccc(F)c1)N1CCc2c([nH]c3ccccc23)C1c1ccc(Cl)cc1 (centres undefined),-52.5
CCc1nccn1-c1cncc(C2CCN(C(=O)Cc3ccccc3)CC2)n1,-15.9
c1ccc(-c2ccc(-c3[nH]ncc3CN3CCN4CCCC4C3)cc2)cc1 (centres undefined),32.4
Cc1ccc(-c2nc(CCNC(=O)c3ccc(C)c(C)c3)cs2)cc1,i
Cn1cc(C(CNC(=O)Nc2ccc3c(c2)OCO3)c2cccnc2)c2ccccc21 (centres undefined),i
Cc1noc([C@H]2COC[C@@H]3CN(C(=O)Cc4cccc(F)c4)C[C@@H]32)n1,5.4
Fc1cccc(CN2CCN(Cc3ccc(-c4ccccc4)nc3)CC2)c1,-0.4
CCOC(=O)c1ccc(NC(=O)CSc2nnc(CNc3ccc(F)cc3)o2)cc1,-99.8*
Cc1oc2ncn3nc(C(C)NC(=O)CCc4ccccc4)nc3c2c1C (centres undefined),11.5
CCOC(=O)C1c2ccccc2Oc2ccccc21,22.8
COc1ccc(OC)c(NC(=O)C2=C(C)C(=O)OC23CCN(C(C)=O)CC3)c1,214.1
Cc1cccc(-c2nc(Cn3nnc(-c4nc(-c5cccnc5)no4)c3C)c(C)o2)c1,3.3
COc1ccc(Cl)cc1Nc1nc(C)cc(C)c1C#N,-79.1*
C[C@@H]1CN(c2c(F)c(F)c3c(=O)c(C(=O)O)cn(C4CC4)c3c2F)C[C@H](C)N1,3.0
COc1cccc(C(=O)N2CCc3nc(N4CCCC4)nc(NC(C)C)c3C2)c1,-109.9*
CC(C)(O)C#Cc1ccc(CN2CCn3nc(C(=O)O)cc3C2)s1,27.2
Cc1nc(CC2CCCN(S(=O)(=O)c3cn(C)cn3)C2)cc(Nc2ncc(C)s2)n1 (centres undefined),-97.5*
O=C(O)c1cc(-c2ccsc2)cc(S(=O)(=O)N2CCOCC2)c1,-11.4
CN(C)CCOc1ccc(-c2nc(-c3ccc4c(c3)CC/C4=N\O)c(-c3ccncc3)[nH]2)cc1,-79.3*
COc1ccc(N2C(=O)CC(N3CCN(c4nc5ccccc5s4)CC3)C2=O)cc1 (centres undefined),14.8
C[C@@H]1CN([C@@H](C)CO)C(=O)Cc2cc(NS(=O)(=O)c3ccc(Cl)cc3)ccc2O[C@@H]1CN(C)C(=O)Nc1ccc(C(F)(F)F)cc1,-78.9*
SMILES,Tg IFNy HTS
Cc1ccc(S(=O)(=O)NCCc2csc(-c3ccc(Cl)cc3)n2)cc1C,-82.6*
O=C1OC(CN2CCOCC2)CN1/N=C/c1ccc([N+](=O)[O-])o1 (centres undefined),-11.5
CCc1ccc(NC(=O)C(=O)NCCc2sc(-c3cccc(C)c3)nc2C)cc1,70.8
COc1cccc(CN2C[C@@H]3CCN(C(=O)C4CCC4)CC[C@H]3S2(=O)=O)c1,-90.7*
COc1ccc(C=O)c(OC)c1,10.2
CN(C)c1cccc(C(=O)N2CCc3c([nH]c4ccccc34)C2c2ccc(F)cc2)c1 (centres undefined),-94.3*
COc1ccc(C(=O)Nc2ccc(-c3nc(-c4ccccc4)co3)cc2)cc1OC,8.4
COc1cccc2cc(-c3ccccc3)c(=O)oc12,228.8
CCn1c(C2CCN(c3cc(N4CCOCC4)ncn3)CC2)nn(C)c1=O,-0.1
O=C(Cn1cnc2c([nH]c3ccc(F)cc32)c1=O)NCc1ccccn1,10.9
CC(C)(C)n1nc(-c2ccc(Cl)cc2)c2c(N)ncnc21,-90.4*
COc1ccc(-c2nc(CCNC(=O)c3ccccc3Br)cs2)cc1,i
Cc1ccc(-c2cc(NC(=O)C3Cc4ccccc4C3)n[nH]2)cc1,-14.0
O=C1OC(=O)C2C1[C@@H]1CC[C@H]2O1 (some centres undefined),-76.9*
CCCc1[nH]c(=O)cc2cc(OC)c(OC)cc12,-39.8
COc1cc(OC)c(NC(=O)c2nc(Nc3ccccc3)c3ccccc3n2)cc1Cl,361.3
COc1cccc(Cl)c1-c1cccc(-n2cnnc2)c1,0.1
CCCCC(=O)Nc1ccc(C)cc1NC(=O)c1cc(C(C)C)on1,-50.3
CC(C)(C#N)c1ccc(N2C(=O)OCc3cnc4ccc(-c5cnc6ccccc6c5)cc4c32)cc1,-85.0*
Cn1c(CNC(=O)C2(c3cccc(F)c3)CCCC2)nnc1SCc1ccccc1,-36.5
COc1ccc(S(=O)(=O)N2CCC3(CC2)C(=O)NCCN3CC(C)C)cc1,72.2
COc1ccc(CCN2C(=O)N(C)C(=O)C23CCN(Cc2ccc(N4CCCC4)cc2)CC3)cc1,10.3
COc1ccc(-c2nc(C)c(CCNS(=O)(=O)c3cc(Cl)ccc3Cl)s2)cc1,409.6
Cc1ccc(NC(=O)c2nc(Nc3ccccc3)c3ccccc3n2)cc1Cl,20.0
Cc1onc(-c2ccc(Cl)cc2)c1-c1ccnc(SCC(=O)c2ccccc2)n1,-72.4*
CCN1CCC2(CC1)OC(=O)C(C)=C2C(=O)Nc1ccc(C)cc1C,90.0
N#Cc1ccc(-c2ccc3c(c2)[C@@H]2[C@@H](CCN2C(=O)C2CCCCC2)[C@@H](CO)N3)cc1,-62.9
Cc1ccc(CN2CCC3(CC2)CC[C@@]2(C(=O)N4CCCC4)CN(C)C[C@@H]32)o1,-66.5
Cc1ccc(C)c(NC(=O)CCNCC(=O)Nc2cnccn2)c1,-25.6
